Out of some 2,100 compounds screened, about 650 (31%) were called active. Another 16% or so got no clear call; they are omitted. The call rests on the fitted dose curve; in most records, active means well fitted inhibition curve with a large enough effect; inconclusive means small, poorly fitted or top-dose-only effect; inactive means flat fitted curve, though single readings scatter. The list shows a part of the results. Where a call stands in place of a potency, no number is given.
test: qHTS for inhibitors of Vif-A3G interactions: Cherry picks; settings: HeLa A3G-eYFP + Vif (tagged APOBEC3G with the HIV-1 protein that degrades it), 24 h; Potency: eYFP fluorescence increase; series mostly up to 36.9 µM; further: nearly all actives have a fitted effect of over 80% in size
How it was run: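 Cherry-picked compounds tested at several concentrations on A3G-eYFP/Vif HeLa cells for 24 hours; loss of Vif-driven degradation read as eYFP fluorescence by cytometric plate imaging, 488 nm excitation, 500-530 nm emission.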
Potency means the concentration at half of the fitted maximal effect.

SMILES | Potency
Cc1cc(C)c(C(=O)N(CCN(C)C)CC2CCCN(Cc3ccccc3F)C2)o1 (stereo not drawn) | inactive
O=C(NC(=S)Nc1ccc(-c2ccccc2)cc1)c1ccccc1 | inactive
Cc1ccc2c(/C=C/c3c[nH]c4ccccc34)ccnc2c1C | 3.26 µM (active)
O=C(COc1ccc(C(=O)c2ccccc2)cc1)NCc1ccc(F)cc1 | inactive
O=C(Nc1nc(NC(=O)c2ccco2)n(-c2ccccc2)n1)c1ccccc1 | inactive
COc1ccc(NC(=O)c2ccc3c(c2)c(C)c(C)n3Cc2ccc(F)cc2)cc1 | inactive
CC(=O)Nc1ccc(S(=O)(=O)N2c3ccccc3C(C)=CC2(C)C)cc1 | inactive
CC(=O)n1cc(/C=N/NC(=O)c2sc(C)nc2C)c2ccccc21 | inactive
CCOC(=O)c1[nH]c(C)c(C(=O)Nc2ccccc2C)c1C | inactive
NC(=O)C1CCN(c2nc3ccccc3nc2NS(=O)(=O)c2ccc(Br)cc2)CC1 | inactive
O=[N+]([O-])c1ccccc1C=NNC(=S)NN=Cc1ccccc1[N+](=O)[O-] | inactive
CC(C)OC(=O)c1ccc(NCc2cc(O)ccc2O)cc1Cl | inactive
Cc1c2ccccc2nc2c(F)c(NC(C)C)c(F)c(F)c12 | 10.3 µM (active)
COc1cc(S(=O)(=O)Nc2ccccc2N2CCCCC2)ccc1NC(C)=O | inactive
COc1ccc2[nH]cc(/C=C/c3cc[n+](C)cc3)c2c1 | 13 µM (active)
CCOC(=O)N1CCN(/C=C(\C#N)c2nc3ccccc3s2)CC1 | 18.4 µM (active)
CC(CC(=O)Nc1ccc2c(c1)c(=O)n(C)n2-c1ccccc1)c1ccccc1 (stereo not drawn) | inactive
Cc1ccc(C(=O)c2cc([N+](=O)[O-])ccc2N2CCN(C)CC2)cc1 | inactive
CC(C)NC(=S)N/N=C/c1sc(N2CCCCC2)nc1-c1cccs1 | 23.1 µM (active)
Nc1nonc1-c1nc2ccccc2n1CC(=O)Nc1cccc(C(F)(F)F)c1 | 25.9 µM (active)
c1ccc(-c2cnn3c(-c4ccccc4)c(-c4ccccc4)nc3n2)cc1 | 3.66 µM (active)
COc1ccccc1N1CCN(c2ncnc3c2oc2ccccc23)CC1 | inactive
O=C1CC(c2ccccc2F)c2cc3c(cc2N1)CCC3 (stereo not drawn) | inactive
CC(C)(C)OC(=O)NC(Cc1ccccc1)C(=O)N1CCC(C(=O)NCC(=O)Nc2ccc(F)cc2)CC1 (stereo not drawn) | 18.4 µM (active)
CCCCCCN1C[C@H](O)[C@@H](n2cc(COC(=O)c3ccccc3)nn2)C[C@@H]1c1ccc(C)cc1 | inactive

SMILES | Potency
COc1ccccc1-c1c(C#N)c(N)nc2c1CCc1ccccc1-2 | inactive
Cc1ccc2nc(NS(=O)(=O)c3ccc(Cl)cc3)c(Nc3ccc(C(=O)O)cc3)nc2c1 | inactive
CC(=O)/C(N=Nc1cc(C)ccc1O)=C(\C)O | 16.4 µM (active)
Cc1cc(-c2ccccc2)nc(N/N=C/c2ccccc2F)n1 | inactive
COc1ccc(S(=O)(=O)NCc2ccccn2)cc1NC(=O)c1ccc(C)cc1 | inactive
COc1ccccc1CCC(=O)Nc1ccc2c(c1)c(=O)n(C)n2Cc1ccc(F)cc1 | inactive
COc1ccc(OC)c(NS(=O)(=O)c2ccc(Cl)s2)c1 | inactive
Cc1nnc(N2C(=O)c3cccc4c([N+](=O)[O-])ccc(c34)C2=O)s1 | 18.4 µM (active)
CCOc1cc(S(=O)(=O)NCc2ccc(OC)cc2)c(OCC)cc1-n1cnnn1 | inactive
Cc1cc(-c2nc(C)c(C(=O)NN)s2)no1 | inactive
Cc1ccc(NC(=O)Cn2ncc(Cl)c(Cl)c2=O)cc1S(=O)(=O)N1CCCCC1 | inactive
C=CCOC(=O)C1=C(C)Nc2nnnn2C1c1cccs1 (stereo not drawn) | inactive
COc1ccc(-c2cc(-c3nnc(COC(=O)c4ccncc4)o3)c3ccccc3n2)cc1OC | inactive
CC(NC(=O)/C(C#N)=C/c1ccc([N+](=O)[O-])o1)c1ccccc1 (stereo not drawn) | 16.4 µM (active)
Cc1[nH]c2ccccc2c1/C=C/c1ccc2ccccc2n1 | 18.4 µM (active)
O=C(c1[nH]c(C(F)(F)F)nc1-c1ccccc1)N1CCN(c2ccccc2)CC1 | inactive
N#Cc1c(-c2ccccc2)c(-c2ccccc2)nn(CC(=O)NNC(=O)Nc2ccccc2)c1=O | inactive
CC(=O)Nc1cccc(-c2cc(NC=O)c3ncc(-c4ccc(F)c(Cl)c4)n3c2)c1 | inactive
C=CCN1C(=O)c2ccc(C(=O)N(CC(C)C)c3c(N)n(CCCC)c(=O)[nH]c3=O)cc2C1=O | inactive
CCN(CC)c1ccc2cc(-c3nnc(-c4ccccc4)o3)c(=O)oc2c1 | 0.627 µM (active)
CCN(CC)c1ccc(NC(=O)c2cccc(F)c2)c(C)c1 | inactive
COc1cc2c(cc1OC)C(C)N(C(=O)c1cc(Cl)nc(Cl)c1)CC2 (stereo not drawn) | inactive
Cc1cccc(Cn2c(=O)n(CCCC(=O)NCc3ccco3)c(=O)c3ccccc32)c1 | inactive
CC1(C(=O)NCc2ccccc2)Cc2c(-c3cccc(C(N)=O)c3)ccnc2O1 (stereo not drawn) | inactive
O=C(NNC1=Nc2cccc3cccc1c23)c1ccc(Br)cc1 | 18.4 µM (active)

SMILES | Potency
CCN(CC)c1ccc2cc(-c3nc4ccccc4n3C)c(=O)oc2c1 | 16.4 µM (active)
Cc1ccc2c(Cl)c(C)c(N3CCCC3)nc2n1 | inactive
COc1ccc(N/C=C/C(=O)c2sc(-c3ccccc3)nc2C)cc1 | inactive
CCC1CCCCN1CCCNC(=O)c1ccc2c(c1)N(Cc1ccccc1F)C(=O)c1ccccc1S2(=O)=O (stereo not drawn) | inactive
COc1ccc(/C=N/NC(=O)c2cccnc2)cc1COc1ccc(NC(C)=O)cc1 | inactive
O=C1C(=Cc2ccccc2[N+](=O)[O-])Cc2ccccc21 | inactive
CCCCOc1ccc(/C=C/C2=CC(C)(C)NC(=S)N2)cc1OCC | inactive
CCCN1CCc2c(sc(NC(=O)c3ccc(S(=O)(=O)N(C)c4ccccc4)cc3)c2C(N)=O)C1 | 16.4 µM (active)
Cc1csc(NC(=O)CCC(=O)N(CC(=O)NC2CCCC2)Cc2ccccc2)n1 | inactive
COc1ccc(-c2cnc3c(NC=O)cc(-c4ccccc4)cn23)cc1OC | inactive
COc1cc(/C=C(/C#N)c2nc3ccccc3[nH]2)ccc1OCC(=O)Nc1ccccc1C(C)C | 16.4 µM (active)
COc1cc(/C=N/NC(=O)c2[nH]nc3c2CCc2ccccc2-3)ccc1O | inactive
Cc1c(N/N=C(\C#N)C(=O)c2ccc(Cl)cc2)c(=O)n(-c2ccccc2)n1C | 20.6 µM (active)
COc1cccc(Cn2c(-c3nonc3NC(C)=O)nc3ccccc32)c1 | inactive
Cc1ccc(NC2=C(Cl)C(=O)N(C3CCCCC3)C2=O)cc1 | inactive
O=C1NC(c2ccc(Br)cc2)Nc2ccccc21 (stereo not drawn) | inactive
COc1cc(OC)c(/C=C/c2ccc3ccccc3[n+]2C)c(OC)c1 | 10.3 µM (active)
Nc1c(C(=O)c2ccccc2)sc2nsc(SCCN3CCOCC3)c12 | 16.4 µM (active)
COc1ccc(NC(=O)/C(C#N)=C\C=C\c2ccco2)cc1 | inactive
C/C(=N\NC(=O)c1c(Cl)c(C)nn1C)c1ccc(NC(=O)C2CCC2)cc1 | inactive
COC(=O)C1C2CC3c4[nH]c5cc(OC)ccc5c4CCN3CC2CC(OC(=O)CC(C)=O)C1OC (stereo not drawn) | 18.4 µM (active)
CCS(=O)(=O)N1N=C(c2ccc(C)cc2)CC1c1cc2ccc(OC)cc2nc1Cl (stereo not drawn) | inactive
COc1ccccc1NC(=O)C1=C(C)Nc2nc3ccccc3n2C1c1cccs1 (stereo not drawn) | inactive
Cc1cc(C)n(-c2nc3c(c(=O)[nH]c(=O)n3C)n2CC(O)COc2ccc(Cl)cc2Cl)n1 (stereo not drawn) | inactive
COc1ccc(-c2cc(C(F)F)n3ncc(C(=O)N4CCc5ccccc54)c3n2)cc1 | inactive

SMILES | Potency
Cc1ccc(CNC(=O)Cc2ccc(-n3cccc3)cc2)cc1 | inactive
c1ccc2c(CCc3c[nH]c4ccccc34)ccnc2c1 | 23.1 µM (active)
CCN(CC)CCCNc1ccc2ncn3c4ccc(O)cc4c(=O)c1c23 | 18.4 µM (active)
CCOC(=O)C(=Cc1ccc(-n2cncn2)cc1)C(=O)OCC | inactive
COc1ccc(C(=S)N2CCN(c3cccc(Cl)c3)CC2)c(OC)c1 | inactive
S=C(NN=Cc1ccccn1)Nc1ccccn1 | inactive
CCOC(=O)C(C(=O)OCC)C(Nc1cccc(Br)c1)c1ccccc1 (stereo not drawn) | inactive
COc1ccc(Cl)cc1NC(=O)CN(C)CC(=O)Nc1ccccc1N1CCOCC1 | inactive
CCCOc1ccc2cc(C(=O)NCc3ccccc3)c(=O)oc2c1 | inactive
COc1cc2c(cc1OC)CN(C(=O)/C=C/c1cccs1)CC2 | inactive
CCC(=O)OCc1cnc(C)c2oc(=O)c(C(=O)Nc3ccccc3C(F)(F)F)cc12 | inactive
Nc1nn(-c2ccccc2)c(N)c1N=Nc1ccccc1 | inactive
CC(C)c1ccc(NC(=O)Nc2cnccn2)cc1 | inactive
C[n+]1ccc(/C=C/c2cc[n+](C)c3ccccc23)c2ccccc21 | inactive
CCn1c(/C=C/c2ccc([N+](=O)[O-])o2)nc2ccccc2c1=O | 11.6 µM (active)
O=C1NC(c2cccc(Cl)c2)Nc2ccccc21 (stereo not drawn) | inactive
O=C(NCc1ccccc1)C(=O)NCC1COc2ccccc2O1 (stereo not drawn) | inactive
O=C(c1cc([N+](=O)[O-])ccc1N1CCCCC1)N1CCc2ccccc21 | inactive
COc1ccc(-c2ccc3c(c2)S(=O)(=O)c2cccc(C(=O)NCc4cccc(OC(F)(F)F)c4)c2C3=O)cc1OC | 10.3 µM (active)
CCCC(=O)Nc1nc2ccc(NC(=O)c3ccccc3F)cc2s1 | inactive
COc1ccc2nc(N3C(=O)/C(=C/c4ccccc4)NC3=S)sc2c1 | 3.66 µM (active)
C=C(C)CNC(=S)NNC(=O)c1ccco1 | inactive
CC(CC(=O)Nc1ccc2c(c1)c(=O)n(C)n2Cc1ccc(F)cc1)c1ccccc1 (stereo not drawn) | inactive
